Bioassay records (PubChem)
Giardia killer = kills Giardia lamblia; activity change, % at 7.66 µM, hits read low; 0.15% of 340,000 active; Giardia lamblia trophozoite viability; in the data active means activity change below about -80%; inconclusive means between about -30% and that limit;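 further: parasites exposed to compound for two days anaerobically before the ATP read; on the % scale 0 is the no-effect control and ±100 the full control effect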
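Giardia trophozoites, 100 cells per well, were exposed to compounds for 48 hrs at 37 deg C under anaerobic conditions; viability was then read as ATP content by bioluminescence after 15-30 min at room temperature.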
HT1080 IDH1KD tx = toxicity to HT-1080 IDH1 knockdown cells (counter line) | 2% of 360,000 active | HT-1080 IDH1 knockdown viability, ATP luminescence, 48 h | Potency, µM (top dose mostly 46.1 µM), inactives show top-dose activity, negative = toxicity, hits mostly cytotoxic;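 further: potency means the concentration at half of the fitted maximal effect; 0% = DMSO wells and -100% = cell-free medium wells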
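Knockdown cells (IDH1KD HT-1080) received compounds 2 h after plating at 750 cells/well and were kept 48 h at 37 °C in 5% FBS RPMI. A CellTiter-Glo luminescence read gave % activity for curve fitting.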
HT1080NT lethal = kills 2HG-producing HT-1080-NT fibrosarcoma cells; Potency, µM (top dose mostly 46.1 µM), for the others: at the top dose activity, negative = less viability, hits mostly cytotoxic; HT-1080-NT fibrosarcoma viability, CellTiter-Glo ATP luminescence, 48 h; 1.6% of 360,000 active; AID 686970;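 further: NT is the 2HG producing partner of a matched IDH1 knockdown line; potency means the concentration at half of the fitted maximal effect; 0% = DMSO-treated cells and -100% = media-only wells without cells; nearly all actives have a fitted effect of over 55% in size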
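HT-1080-NT fibrosarcoma cells (2HG-overproducing), 750 cells/well in RPMI with 5% FBS, dosed after 2 h and incubated 48 h at 37C. CellTiter-Glo luminescence normalized to DMSO and no-cell wells; concentration-response curves fitted and classed.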
HepG2 viability = HepG2 cytotoxicity, counter-screen for TGF-b inhibitors; HepG2 CAGA-GFP viability, ATP luminescence, 18 h; Potency, µM (top dose mostly 46.1 µM), inactives show at the highest dose activity change, negative = cytotoxicity, usual class: cytotoxic; 0.76% of 410,000 active; AID 588856; further: potency means the concentration at half of the fitted maximal effect
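HepG2 CAGA-GFP cells (1000/well, DMEM with 1% FBS) received compound, then TGF-beta at 500 pg/mL final, and were incubated 18 hours at 37 degrees C. Viability was read by CellTiter-Glo luminescence. Media-only wells were set as complete cell-killing and DMSO as no toxicity.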
IL-1B inflam inh = inflammasome signaling inhibition, IL-1 beta readout; 4.7% of 360,000 active; THP-1 LPS/ATP IL-1B secretion, AlphaLISA, 16 h; hits give low values; AID 743279; activity change, % at 57.5 µM; in the data active means activity change below about -50%; inconclusive means mostly about -30% to -49%; further: on the % scale 0 is the no-effect control and ±100 the full control effect
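Secreted IL-1B measured by AlphaLISA bead assay after 16 h compound exposure of THP-1 cells; compounds (final up to 57.5 uM) added 1 h before LPS (250 ng/mL) and ATP (1.25 mM) stimulation; lower signal means less secretion.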
TGFb SMAD3 inh = blocks TGF-b signaling | AID 588855 | Potency, µM (doses to about 46.1 µM), inactives show at the highest dose activity, negative = inhibition, hits mostly inhibitors | HepG2 CAGA-GFP TGF-b/SMAD3 reporter, GFP fluorescence, 18 h; TGF-beta stimulated, 500 pg/mL final | 1.2% of 410,000 active; further: potency means the concentration at half of the fitted maximal effect; on the % scale 0 is the no-effect control and ±100 the full control effect; nearly all actives have a fitted effect of over 65% in size
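HEPG2 CAGA-GFP, 1000 cells/well; 2 h settle, 37 C; cpd via pin tool; TGF-b 500 pg/mL final; 18 h, 37 C; GFP imaging ex488/em500-530; %Activity normalised to -TGF-b and +DMSO controls; CRC fit, curve class.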
* marks the source's active call; other numbers are inactive results; ? = inconclusive; · = not tested or not shown; ! = not confirmed by another sample. Hits are enriched below; roughly 6.5% of the tested compounds scored in any of these assays. Unless noted, the call rests on the fitted dose curve; in most records, active means well fitted curve in the direction sought with a large enough effect; inconclusive means small, poorly fitted or top-dose-only effect, or another doubt; inactive means no such curve, though single readings can be large; an effect the other way counts as inactive or inconclusive.

SMILES | Giardia killer | HT1080 IDH1KD tx | HT1080NT lethal | HepG2 viability | IL-1B inflam inh | TGFb SMAD3 inh
CCOC(=O)C1(Cc2ccccc2C(F)(F)F)CCN(C(C)CCn2cccn2)CC1 (stereo unspecified) | -5 | -24% | -26% | -19% | -79* | -9%
COc1ccc(-c2n[nH]c(C(F)(F)F)c2-c2cc3ccccc3o2)c(O)c1 | -7 | ? | ? | 13µM* | -54* | ?
CN(C)CCCNc1cc(O)c2ncccc2c1 | 8 | · | · | 7.1µM* | · | ?
COC(=O)c1ccc2c(=O)n(CCCCCC(=O)NC(C)C)c(=O)[nH]c2c1 | 18 | 24% | -13% | -23% | 6 | 25µM*!
CCOC(=O)N1CCN(C(=S)Nc2ccc(C)c(C)c2)CC1 | 2 | 0% | 5% | -1% | 32 | 0%
Cc1cccc(/N=C/c2c(O)ccc3oc4c(c23)CCCC4)n1 | 1 | -8% | -11% | 1% | 26 | 16µM*
CC[C@H](C)[C@@H]1NC(=O)[C@@H](CC(C)C)NC(=O)[C@H](C(C)C)NC(=O)[C@H]2CSSC[C@H](NC1=O)C(=O)N2 | · | 0.52µM* | 0.46µM* | 1.1µM* | -116* | 1.3µM*
CC(C)=C[C@@H]1C[C@H](C)[C@H]2CC[C@H](C)c3c(O)c(O)c(C)c1c32 | -7 | -4% | -1% | -42% | -8 | -10%
NCC1C2CCC(O2)C1CO (stereo unspecified) | · | 3% | 11% | -1% | -4 | 6%
COc1ccc2c(Sc3ccc(Cl)cc3)c(C(=O)N3CCC(C)CC3)[nH]c2c1 | · | · | · | -95% | · | 11µM*
COc1ccc(C=CC(=O)c2c(OC)cc(OC)c(OC)c2O)cc1 | -8 | ? | -21% | -42% | -63* | ?
Cc1cc(C)cc(NC(=O)NCc2c(-c3ccccc3)noc2C)c1 | -4 | 1% | 13% | 3% | 34 | -13%
Cc1cc(N/N=C/c2ccc(Cl)cc2)nc(NCc2ccccc2)n1 | 12 | -21% | -4% | -60% | -84* | ?
Nc1nc(CSc2ccc(Cl)cc2)nc(N2CCCCC2)n1 | -14 | -4% | -14% | 1% | -59* | 3%
CCOC(=O)/C=C/C(=O)Nc1ccc(-c2nnc3n2CCCCC3)cc1 | 4 | -1% | -1% | -2% | ? | -14%
O=[N+]([O-])c1ccc(S(=O)(=O)CC(CN2CCCCC2)N2CCCCC2)cc1 (stereo unspecified) | 9 | 0% | -7% | -16% | -14 | -9%
Cc1nc(=O)c(-c2ccccc2)c(C)n1-c1ccccc1Cl | -27 | 0% | 1% | 1% | -17 | -16%
Cc1ccc(Cl)cc1-c1cc(C(=O)NCc2ccccc2)[nH]n1 | · | 5% | ? | 2% | · | 1%
Cc1ccccc1NC(=S)N/N=C/C(C)c1ccccc1 (stereo unspecified) | 10 | -13% | -1% | 4% | 56 | 0%
CCOC(=O)c1ccc(N2C(=O)c3n[nH]c(-c4ccco4)c3C2c2cccc([N+](=O)[O-])c2)cc1 (stereo unspecified) | 42 | ? | ? | -56% | -83* | ?
Cc1ccccc1C(=O)NNC(=S)NC(=O)c1ccc(Cl)cc1Cl | 2 | 0% | ? | -16% | 26 | ?
O=C(c1ccc(S(=O)(=O)N2CCCCCC2)cc1)N1CCN(c2ccccc2)CC1 | 1 | 10% | 5% | 4% | -16 | 13%
CC(=O)c1ccc(Nc2nc(NCCO)nc(OC(C(F)(F)F)C(F)(F)F)n2)cc1 | 11 | -1% | -1% | -5% | -3 | -22%
COCCNC(=O)C1(C)CCCN(C(=O)CCc2ccccc2)C1 (stereo unspecified) | · | 4% | 17% | -2% | -6 | 23%
CCCN(CCC)c1nc(-c2ccccn2)nc2ccccc12 | ? | 9.2µM* | ? | -54% | -96* | ?
SMILES | Giardia killer | HT1080 IDH1KD tx | HT1080NT lethal | HepG2 viability | IL-1B inflam inh | TGFb SMAD3 inh
O=C(c1cc(COc2cccc3cnccc23)on1)N1CCC(c2ccccc2Cl)C1 (stereo unspecified) | -13 | -21% | ? | -35% | -1 | 20µM*
COc1cc2c(oc(=O)c3cc(C)cc(OC)c32)c2c(C3OC(C)C(O)C(C)(O)C3O)ccc(O)c12 (stereo unspecified) | -1 | ? | ? | 2% | -101* | 7.1µM*
CCOc1ccccc1C(=O)OCC(=O)NCc1ccc2c(c1)OCO2 | -2 | 2% | 5% | 12% | 38 | -19%
COc1ccc(-c2nc(CN3CCCCC3c3nccn3C)c(C)o2)c(C)c1C (stereo unspecified) | -9 | ? | ? | -62% | -16 | 20µM*
COc1ccc(N/C=C/C(=O)c2ccc(OC)c(OC)c2)cc1 | -2 | ? | ? | 1% | -14 | 2%
C/C(=N\NC(=O)C(c1ccccc1)c1ccccc1)c1ccccn1 | -24 | 5.8µM* | 9.2µM* | -13% | -97* | ?
COc1ccc(-c2cc(C(=O)NN)[nH]n2)cc1OC | 8 | ? | ? | -3% | 18 | -16%
Oc1ccccc1OCc1nc2ccccc2s1 | -2 | -16% | -10% | -11% | 4 | 2%
Cc1nc(NC(=O)c2ccccc2)sc1C | 1 | -13% | -20% | 16µM* | -5 | 9%
CCOC(=O)Cn1c(=O)oc2cc(S(=O)(=O)N(C)c3ccc(OC)cc3)ccc21 | -12 | 6% | -6% | -8% | -57* | -10%
CCc1ccc(-n2c(C)cc(/C=N/NC(=O)c3ccncc3)c2C)cc1 | -6 | -6% | -6% | -26% | 6 | ?
CN(C(=O)CCN1C(=O)C2C3C=CC(C3)C2C1=O)c1ccccc1 (stereo unspecified) | 8 | 5% | 3% | 4% | 12 | 1%
COc1ccc(NC(=O)c2c(C)oc3ccc(O)c(CN4CCC(C)CC4)c23)cc1Cl | · | · | · | 10µM* | · | 13µM*
C#CCN1C(=O)C(O)(CC(=O)/C=C/C=C/c2ccccc2)c2ccccc21 (stereo unspecified) | -24 | 8% | 5% | -32% | -29 | ?
Cc1ccc(OCC(=O)NCC(c2ccc(Cl)cc2)N2CCOCC2)cc1C (stereo unspecified) | · | · | · | -24% | · | -19%
